# Compounds without any hit were thinned out: in the full panel of roughly 79,000, 15% have a hit. A number with no mark means an inactive call. Calls of active or inactive are those of the source. Rule as the data show it: active = growth inhibition above about 70%; inactive = the rest.
# Key:
# [1] = NCI Yeast Anticancer Drug Screen. Data for the mlh1 strain (AID 171);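 also: 0% = growth of vehicle-treated control cultures of the same strain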; details: S. cerevisiae mlh1 strain growth inhibition, hits give high values
# Summary of the method: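 Steps: expose the defined-mutant yeast strain to compound; expose a parallel culture to vehicle; measure growth; express compound effect as inhibition relative to the vehicle culture.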
# [2] = NCI Yeast Anticancer Drug Screen. Data for the mlh1 rad18 strain (AID 175); details: S. cerevisiae mlh1 rad18 strain growth inhibition, hits give high values
# Summary of the method: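 Test agents were incubated with a yeast strain of defined genotype (DNA damage repair defect). Inhibition of growth was derived by comparison with vehicle-exposed cultures.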
# [3] = NCI Yeast Anticancer Drug Screen. Data for the rad18 strain (AID 177); details: S. cerevisiae rad18 mutant growth inhibition, hits give high values
# Summary of the method: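 A genetically defined yeast mutant impaired in DNA damage repair was treated with test compounds, then its growth was measured against cultures receiving vehicle alone.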
# [4] = NCI Yeast Anticancer Drug Screen. Data for the rad52 strain (AID 147);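 also: 0% = growth of vehicle-treated control cultures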; details: S. cerevisiae rad52 mutant growth inhibition, hits give high values
# Summary of the method: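 Screen used a yeast mutant impaired in DNA repair. After compound exposure, growth was measured. Values reflect inhibition compared with vehicle-treated cells.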
# [5] = NCI Yeast Anticancer Drug Screen. Data for the wt1 strain (AID 149);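 also: 0% = growth of vehicle-treated wt1 cultures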; details: S. cerevisiae wt1 strain (SPY 50644) growth inhibition, hits give high values
# Summary of the method: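 Readout: yeast growth inhibition, normalised to vehicle controls, in the wt1 strain exposed to test compounds.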
# [6] = NCI Yeast Anticancer Drug Screen. Data for the rad50EPP+ strain (AID 151);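 also: 0% = growth of vehicle-treated control cultures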; details: S. cerevisiae rad50 mutant strain, hits give high values
# Summary of the method: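 Exposing the rad50EPP+ strain to each compound, growth was compared with vehicle-only cultures to give inhibition.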
# [7] = NCI Yeast Anticancer Drug Screen. Data for the mgt1 strain (AID 153); details: S. cerevisiae mgt1 mutant growth inhibition, hits give high values
# Summary of the method: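 Genetically defined yeast (mgt1) treated with compound; inhibition of growth expressed against vehicle-treated controls.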
# [8] = NCI Yeast Anticancer Drug Screen. Data for the rad50 strain (AID 155);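 also: 0% = growth of vehicle-only cultures of the same strain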; details: S. cerevisiae rad50 strain growth inhibition, hits give high values
# Summary of the method: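 Compounds were tested on a yeast strain with an engineered DNA damage repair alteration; the reported value is growth inhibition normalised to vehicle treatment.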
# [9] = NCI Yeast Anticancer Drug Screen. Data for the mec2-1 strain (AID 157); details: S. cerevisiae mec2-1 strain, hits give high values
# Summary of the method: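 Readout is yeast growth inhibition, normalised to vehicle-treated controls, in the mec2-1 strain exposed to compound.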
# [10] = NCI Yeast Anticancer Drug Screen. Data for the rad14 strain (AID 159);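 also: 0% = growth of vehicle-treated control cultures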; details: S. cerevisiae rad14 strain growth inhibition, hits give high values
# Summary of the method: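 Compound-treated yeast with a defined DNA-repair lesion; growth inhibition normalised to vehicle-treated cultures.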
# [11] = NCI Yeast Anticancer Drug Screen. Data for the sgs1 mgt1 strain (AID 161);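 also: 0% = growth of cultures given vehicle only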; details: S. cerevisiae sgs1 mgt1 strain, hits give high values
# Summary of the method: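 Growth of a repair-deficient yeast mutant was monitored after compound treatment and expressed as inhibition relative to vehicle-treated cultures.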
# [12] = NCI Yeast Anticancer Drug Screen. Data for the CLN2oe strain (AID 163);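 also: 0% = growth of vehicle-only control cultures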; details: S. cerevisiae CLN2oe strain, hits give high values
# Summary of the method: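 Values reflect how much compound exposure reduced yeast growth, referenced to vehicle-exposed cells. Assay organism is a strain with a defined genetic change affecting cell-cycle control.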
# [13] = NCI Yeast Anticancer Drug Screen. Data for the cln2 rad14 strain (AID 165);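 also: 0% = growth equal to vehicle treated cultures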; details: S. cerevisiae cln2 rad14 strain, hits give high values
# Summary of the method: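 Relative to vehicle controls, growth inhibition of compound-treated cln2 rad14 yeast was recorded.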
# [14] = NCI Yeast Anticancer Drug Screen. Data for the bub3 strain (AID 167); details: S. cerevisiae bub3 mutant strain, hits give high values
# Summary of the method: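 Growth of a checkpoint-deficient yeast mutant is measured after compound exposure. Values represent inhibition relative to vehicle.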
# [15] = NCI Yeast Anticancer Drug Screen. Data for the sgs1 strain (AID 173);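 also: 0% = growth of vehicle-only control cultures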; details: S. cerevisiae sgs1 mutant, hits give high values
# Summary of the method: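 Treat defined-mutant yeast with compound; measure growth; calculate inhibition relative to vehicle-treated cells.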
# [16] = NCI Yeast Anticancer Drug Screen. Data for the wt2 strain (AID 169);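 also: 0% = growth of vehicle-treated yeast cultures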; details: S. cerevisiae wt2 strain growth inhibition, hits give high values
# Summary of the method: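 Values express reduction in yeast growth under compound treatment, referenced to vehicle-treated cells.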
# [17] = at 5.0 µM (retest, dose inferred, filed as 0.5)
# [18] = at 50.0 µM (retest, dose inferred, filed as 5.0)
structure (smiles),measurement,setting,value
CCCCS(=O)(=O)Nc1ccc(Nc2c3ccccc3nc3ccccc23)c(OC)c1,growth inhibition,[1]; at 1.2 µM,-58%
same,growth inhibition,[1]; at 3.7 µM,-43%
same,growth inhibition,[1]; at 11.0 µM,-29%
same,growth inhibition,[1]; at 33.0 µM,73% (active)
same,growth inhibition,[1]; at 100.0 µM,97% (active)
same,growth inhibition,[2]; [17],78% (active)
same,growth inhibition,[2]; [18],97% (active)
same,growth inhibition,[2]; at 50.0 µM,84% (active)
same,growth inhibition,[3]; at 1.2 µM,-14%
same,growth inhibition,[3]; at 3.7 µM,-15%
same,growth inhibition,[3]; at 11.0 µM,0%
same,growth inhibition,[3]; at 33.0 µM,78% (active)
same,growth inhibition,[3]; at 100.0 µM,96% (active)
CCC(=O)C1=C(O)c2cc(OC)ccc2CC1C(=O)OC (stereo unspecified),growth inhibition,[4]; at 1.2 µM,-1%
same,growth inhibition,[4]; at 3.7 µM,2%
same,growth inhibition,[4]; at 11.0 µM,7%
same,growth inhibition,[4]; at 33.0 µM,16%
same,growth inhibition,[4]; at 100.0 µM,43%
same,growth inhibition,[5]; at 1.2 µM,0%
same,growth inhibition,[5]; at 3.7 µM,5%
same,growth inhibition,[5]; at 11.0 µM,4%
same,growth inhibition,[5]; at 33.0 µM,6%
same,growth inhibition,[5]; at 100.0 µM,19%
same,growth inhibition,[6]; at 1.2 µM,2%
same,growth inhibition,[6]; at 3.7 µM,6%
same,growth inhibition,[6]; at 11.0 µM,43%
same,growth inhibition,[6]; at 33.0 µM,73% (active)
same,growth inhibition,[6]; at 100.0 µM,86% (active)
same,growth inhibition,[7]; at 1.2 µM,-2%
same,growth inhibition,[7]; at 3.7 µM,-1%
same,growth inhibition,[7]; at 11.0 µM,4%
same,growth inhibition,[7]; at 33.0 µM,10%
same,growth inhibition,[7]; at 100.0 µM,19%
same,growth inhibition,[8]; at 1.2 µM,-1%
same,growth inhibition,[8]; at 3.7 µM,-1%
same,growth inhibition,[8]; [17],-9%
same,growth inhibition,[8]; at 11.0 µM,6%
same,growth inhibition,[8]; at 33.0 µM,4%
same,growth inhibition,[8]; [18],73% (active)
same,growth inhibition,[8]; at 50.0 µM,13.1%
same,growth inhibition,[8]; at 100.0 µM,28%
same,growth inhibition,[9]; at 1.2 µM,-1%
same,growth inhibition,[9]; at 3.7 µM,-4%
same,growth inhibition,[9]; [17],-5%
same,growth inhibition,[9]; at 11.0 µM,-1%
same,growth inhibition,[9]; at 33.0 µM,13%
same,growth inhibition,[9]; [18],-1%
same,growth inhibition,[9]; at 50.0 µM,13.2%
same,growth inhibition,[9]; at 100.0 µM,35%
same,growth inhibition,[10]; at 1.2 µM,2%
same,growth inhibition,[10]; at 3.7 µM,6%
same,growth inhibition,[10]; at 11.0 µM,11%
same,growth inhibition,[10]; at 33.0 µM,19%
same,growth inhibition,[10]; at 100.0 µM,35%
same,growth inhibition,[11]; [17],-3%
same,growth inhibition,[11]; [18],89% (active)
same,growth inhibition,[11]; at 50.0 µM,24%
same,growth inhibition,[12]; at 1.2 µM,-7%
same,growth inhibition,[12]; at 3.7 µM,-8%
same,growth inhibition,[12]; at 11.0 µM,2%
same,growth inhibition,[12]; at 33.0 µM,10%
same,growth inhibition,[12]; at 100.0 µM,21%
same,growth inhibition,[13]; [17],-5%
same,growth inhibition,[13]; [18],20%
same,growth inhibition,[13]; at 50.0 µM,4.75%
same,growth inhibition,[14]; at 1.2 µM,-7%
same,growth inhibition,[14]; at 3.7 µM,-8%
same,growth inhibition,[14]; [17],7%
same,growth inhibition,[14]; at 11.0 µM,-9%
same,growth inhibition,[14]; at 33.0 µM,2%
same,growth inhibition,[14]; [18],78% (active)
same,growth inhibition,[14]; at 50.0 µM,38.9%
same,growth inhibition,[14]; at 100.0 µM,15%
same,growth inhibition,[1]; at 1.2 µM,-5%
same,growth inhibition,[1]; at 3.7 µM,-1%
same,growth inhibition,[1]; at 11.0 µM,2%
same,growth inhibition,[1]; at 33.0 µM,10%
same,growth inhibition,[1]; at 100.0 µM,26%
same,growth inhibition,[15]; at 1.2 µM,-1%
same,growth inhibition,[15]; at 3.7 µM,-1%
same,growth inhibition,[15]; at 11.0 µM,4%
same,growth inhibition,[15]; at 33.0 µM,18%
same,growth inhibition,[15]; at 100.0 µM,37%
same,growth inhibition,[2]; [17],16%
same,growth inhibition,[2]; [18],90% (active)
same,growth inhibition,[2]; at 50.0 µM,31.4%
same,growth inhibition,[3]; at 1.2 µM,-1%
same,growth inhibition,[3]; at 3.7 µM,-3%
same,growth inhibition,[3]; at 11.0 µM,2%
same,growth inhibition,[3]; at 33.0 µM,8%
same,growth inhibition,[3]; at 100.0 µM,21%
O=C1c2cccc3cccc(c23)C(=O)N1CCNCCN1C(=O)c2cccc3cccc(c23)C1=O,growth inhibition,[4]; at 1.2 µM,1%
same,growth inhibition,[4]; at 3.7 µM,3%
same,growth inhibition,[4]; at 11.0 µM,5%
same,growth inhibition,[4]; at 33.0 µM,14%
same,growth inhibition,[4]; at 100.0 µM,34%
same,growth inhibition,[5]; at 1.2 µM,0%
same,growth inhibition,[5]; at 3.7 µM,0%
same,growth inhibition,[5]; at 11.0 µM,-1%
same,growth inhibition,[5]; at 33.0 µM,1%
same,growth inhibition,[5]; at 100.0 µM,5%
same,growth inhibition,[6]; at 1.2 µM,-1%
same,growth inhibition,[6]; at 3.7 µM,0%
same,growth inhibition,[6]; at 11.0 µM,0%
same,growth inhibition,[6]; at 33.0 µM,2%
same,growth inhibition,[6]; at 100.0 µM,10%
same,growth inhibition,[7]; at 1.2 µM,-3%
same,growth inhibition,[7]; at 3.7 µM,0%
same,growth inhibition,[7]; at 11.0 µM,-1%
same,growth inhibition,[7]; at 33.0 µM,1%
same,growth inhibition,[7]; at 100.0 µM,2%
same,growth inhibition,[8]; at 1.2 µM,1%
same,growth inhibition,[8]; at 3.7 µM,3%
same,growth inhibition,[8]; [17],19%
same,growth inhibition,[8]; at 11.0 µM,6%
same,growth inhibition,[8]; at 33.0 µM,21%
same,growth inhibition,[8]; [18],84% (active)
same,growth inhibition,[8]; at 50.0 µM,86.1% (active)
same,growth inhibition,[8]; at 100.0 µM,53%
same,growth inhibition,[9]; at 1.2 µM,-3%
same,growth inhibition,[9]; at 3.7 µM,-4%
same,growth inhibition,[9]; [17],6%
same,growth inhibition,[9]; at 11.0 µM,-3%
same,growth inhibition,[9]; at 33.0 µM,2%
same,growth inhibition,[9]; [18],4%
same,growth inhibition,[9]; at 50.0 µM,26.4%
same,growth inhibition,[9]; at 100.0 µM,5%
same,growth inhibition,[10]; at 1.2 µM,0%
same,growth inhibition,[10]; at 3.7 µM,1%
same,growth inhibition,[10]; at 11.0 µM,0%
same,growth inhibition,[10]; at 33.0 µM,-1%
same,growth inhibition,[10]; at 100.0 µM,4%
same,growth inhibition,[11]; [17],5%
same,growth inhibition,[11]; [18],10%
same,growth inhibition,[11]; at 50.0 µM,15.5%
same,growth inhibition,[12]; at 1.2 µM,-1%
same,growth inhibition,[12]; at 3.7 µM,-2%
same,growth inhibition,[12]; at 11.0 µM,4%
same,growth inhibition,[12]; at 33.0 µM,-1%
same,growth inhibition,[12]; at 100.0 µM,-1%
same,growth inhibition,[13]; [17],6%
same,growth inhibition,[13]; [18],6%
same,growth inhibition,[13]; at 50.0 µM,15.9%
same,growth inhibition,[16]; at 1.2 µM,0%
same,growth inhibition,[16]; at 3.7 µM,0%
same,growth inhibition,[16]; at 11.0 µM,0%
same,growth inhibition,[16]; at 33.0 µM,1%
same,growth inhibition,[16]; at 100.0 µM,5%
same,growth inhibition,[1]; at 1.2 µM,0%
same,growth inhibition,[1]; at 3.7 µM,-3%
same,growth inhibition,[1]; at 11.0 µM,-1%
same,growth inhibition,[1]; at 33.0 µM,0%
same,growth inhibition,[1]; at 100.0 µM,2%
same,growth inhibition,[15]; at 1.2 µM,-1%
same,growth inhibition,[15]; at 3.7 µM,-2%
same,growth inhibition,[15]; at 11.0 µM,-1%
same,growth inhibition,[15]; at 33.0 µM,-1%
same,growth inhibition,[15]; at 100.0 µM,4%
same,growth inhibition,[2]; [17],4%
same,growth inhibition,[2]; [18],18%
same,growth inhibition,[2]; at 50.0 µM,7.55%
same,growth inhibition,[3]; at 1.2 µM,-3%
same,growth inhibition,[3]; at 3.7 µM,-2%
same,growth inhibition,[3]; at 11.0 µM,-1%
same,growth inhibition,[3]; at 33.0 µM,-1%
same,growth inhibition,[3]; at 100.0 µM,6%

# Reference: PubChem BioAssay (NCI)
